Records with an inconclusive call do not appear. Entries that show only a call come without a potency. Active and inactive are the calls of the source. Calls come from the whole dose curve; as a rule, active = well fitted cell-killing curve with a large enough effect in the repeat runs; inconclusive = weak or mixed curves, or effect the other way; inactive = flat fitted curve, though single readings scatter.

This assay can be described thus: qHTS assay to identify small molecule antagonists of the retinoid acid receptor (RAR) signaling pathway - cell viability counter screen (AID 1159551). Note: nearly all actives have a fitted effect of over 35% in size. To be noted: C3RL4 cells viability, ATP luminescence (CellTiter-Glo), 6 h; series mostly up to 92.4 µM. From the text:
U.S. Tox21 Program National Center for Advancing Translational Sciences [NCATS] NIH Chemical Genomics Center [NCGC] U.S. Environmental Protection Agency [EPA] National Institutes of Environmental Health Sciences [NIEHS] National Toxicology Program [NTP] U.S. Food and Drug Administration [FDA] Tox21 Assay Overview: All-trans Retinoic acid (atRA) is the potent natural metabolite of retinol and plays an important role in normal embryonic development and maintenance of cellular phenotype in adult animals. atRA is the activating ligand for the retinoic acid receptors (RARs) which form heterodimers with retinoid X receptors (RXRs) on the retinoic acid response element (RARE). Through activation of the RAR/RXRs nuclear receptors, atRA regulates the transcription of a large number of protein-coding genes and regulatory RNAs. Intracellular levels of atRA are controlled by the retinol signaling pathway (RSP) that regulates the biosynthesis and catabolism of atRA to maintain physiological levels. Chemicals that interfere with the RSP can cause abnormal intracellular levels of atRA and therefore are potential developmental toxicants. To assess compounds for the potential adverse effect on embryonic development through interfering with retinol signaling, a cell-based RARE luciferase reporter gene assay was used. C3RL4 cell line (OARSA/CFSAN/FDA, Laurel, MD) was used to screen Tox21 10K compound library for identifying inhibitors of the RSP. Also cytotoxicity was assessed by determining the viability of cells based on the quantitation of ATP.
Tox21 Assay Protocol Summary: C3RL4 cells were seeded at 1,000/well in 4 uL of assay medium into white solid 1,536-well tissue culture plates (Greiner Bio-One North America Inc. Monroe, NC) using a Multidrop Combi (Thermo Scientific, Waltham, MA) dispenser. After incubation at 37 C and 5% CO2 for an overnight, 23 nL of compounds dissolved in DMSO, positive control or DMSO only were transferred by a Pintool station (Kalypsys, San Diego, CA). One ul of 1 uM (final concentration) of Retinol was added right after the compound addition by using a Flying Reagent Dispenser (FRD) (Aurora Discovery, San Diego, CA). After 6 hr incubation at 37 C and 5% CO2, 5 uL of CellTiter-Glo reagent (Promega Corporation, Madison, WI) was added to each assay plate using an FRD. Luminescence was quantified on a ViewLux plate reader (PerkinElmer, Waltham, MA) after 30 min incubation at room temperature.
In the case of `O=C(CCCN1CCC(n2c(=O)[nH]c3ccccc32)CC1)c1ccc(F)cc1`, the Potency entry is “inactive”.
As for `CCCSP(=S)(OCC)Oc1ccc(Cl)cc1Cl` (stereo not given), the Potency result is “inactive”.
Under `CCC#N` stands “inactive”; under `CC(C(O)c1ccccc1)N(C)C/C=C/c1ccccc1` (stereo not given), “inactive”; under `ClCC(Cl)(Cl)Cl`, “inactive”.
Under `COC(=O)c1ccccc1S(=O)(=O)NC(=O)Nc1nc(C)cc(C)n1` stands “inactive”; under `CCCCCCI`, “inactive”.
For `[Cl][Sn]([Cl])([Cl])[Cl]` the value was “inactive”; for `CNC(=O)Oc1c(C(C)(C)C)cc(C)cc1C(C)(C)C`, “inactive”.
As for `c1ccc(N2CCNCC2)cc1`, the Potency entry was “inactive”.
Under `N#Cc1c(Cl)cccc1Cl` stands “inactive”.
For the compound `N#CC(O)c1ccccc1` (stereo not given), the Potency entry was “inactive”.
Under `O=[N+]([O-])c1ccc(CBr)cc1` stands “inactive”.
Under `CN(C)CCc1ccc(O)cc1` stands “inactive”; under `O=C(CCN1CC1)OCC(CO)(COC(=O)CCN1CC1)COC(=O)CCN1CC1`, “inactive”; under `O=[N+]([O-])c1cccc(O)c1`, “inactive”.
Under `O=NN1CCN(N=O)CC1` stands “inactive”; under `COP(=S)(OC)Oc1ccc(S(N)(=O)=O)cc1`, “inactive”; under `CNC(=O)N(C)c1nc2ccccc2s1`, “inactive”.
Turning to `OCCSCSCCO`, the Potency result is “inactive”.
Under `COc1ccc(C(=O)N2CCCC2=O)cc1` stands “inactive”; under `COc1cc(OC)nc(Oc2cccc(Oc3nc(OC)cc(OC)n3)c2C(=O)O)n1`, “inactive”; under `C[C@]1(O)CC[C@H]2[C@@H]3CCC4=CC(=O)CC[C@]4(C)[C@@]3(F)[C@@H](O)C[C@@]21C`, “inactive”.
For `CNCC(=O)c1ccc(O)c(O)c1` the value was “inactive”; for `CC1(C(=O)Nc2ccc(O)c(Cl)c2Cl)CCCCC1`, “inactive”.
Under `CC(Cl)(Cl)[N+](=O)[O-]` stands “inactive”; under `CC1=NNC(=O)N(/N=C/c2cccnc2)C1`, “inactive”; under `CCCSC(=O)Cl`, “inactive”.
On to `Cc1cc(C)nc(Nc2ccccc2)n1`, for which the Potency result was “inactive”.
`O=[N+]([O-])c1ccc2c3c(cccc13)CC2`: the Potency entry is “inactive”.
For the compound `CCCCc1c(C)nc(NCC)[nH]c1=O`, the Potency result was “inactive”.
For `NC(=O)c1cc([N+](=O)[O-])cc([N+](=O)[O-])c1` the value was “inactive”; for `c1cc2c(c(N3CCNCC3)c1)OCCO2`, “inactive”.
Under `CCOP(=S)(OCC)SCSP(=S)(OCC)OCC` stands “inactive”; under `CCN(CC)CCOC(=O)C(C)(c1ccccc1)c1ccccc1`, “inactive”; under `O=C1OC(c2ccc(O)c(S(=O)(=O)O)c2)(c2ccc(O)c(S(=O)(=O)O)c2)c2c(Br)c(Br)c(Br)c(Br)c21`, “inactive”.
With `Cc1ncc(CNC(=O)N(CCCl)N=O)c(N)n1`, the Potency entry was “inactive”.
For `O=c1oc2ccccc2c(O)c1C1CCCc2ccccc21` (stereo not given) the value was “inactive”; for `CN1CCC(N(Cc2ccccc2)c2ccccc2)CC1`, “inactive”.
Consider `CCN(CC)c1nc(C)cc(OP(=S)(OC)OC)n1`, for which the Potency entry is “inactive”.

Values taken from PubChem BioAssay (Tox21).
